Compounds with a hit are over-represented: about 11% of the library has one in this group of screens.
MCF10A rereplic = DNA re-replication induction in MCF 10a cells; MCF 10A DNA re-replication, Hoechst nuclear intensity, 48 h; Potency, µM (highest dose often 46.1 µM), for inactives: at the top dose activity, positive = re-replication, usual class: activators; actives 2.9% (n = 350,000); AID 624296; further: potency means the concentration at half of the fitted maximal effect; % of control where 0% means no effect; nearly all actives have a fitted effect of over 50% in size
SW480 rerep = DNA re-replication induction in SW480 cells; SW480 DNA re-replication, Hoechst DNA content imaging, 48 h; Potency, µM (top dose mostly 46.1 µM), without a hit: at the highest dose re-replication activation, most hits filed as activators; actives 1.8% (n = 340,000); AID 624297; further: potency means the concentration at half of the fitted maximal effect; % of control where 0% means no effect; nearly all actives have a fitted effect of over 55% in size
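Compounds, transferred as 23 nL by pin tool, were incubated with cells for 48 hr; DNA content per nucleus was then quantified by Hoechst staining and fluorescence plate imaging.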
IL1B secr inh = inhibitors of inflammasome signaling (IL-1 beta secretion) | THP-1 LPS/ATP IL-1B secretion, AlphaLISA, 16 h; hits give low values | activity change, % at 57.5 µM | actives 4.7% (n = 360,000) | AID 743279; in the data active means activity change below about -50%; inconclusive means mostly about -30% to -49%; further: on the % scale 0 is the no-effect control and ±100 the full control effect
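THP-1 cells pretreated 1 hr with compounds (up to 57.5 uM final), then stimulated with LPS (250 ng/mL final) plus ATP (1.25 mM final); secreted IL-1B measured by AlphaLISA after 16 hr, decreased signal indicating inhibition.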
VP16 counter = inhibits Gal4-VP16 luciferase reporter, ROR gamma counter-screen; Drosophila S2 Gal4-VP16 UAS-luciferase, luminescence, 20 h; Potency, µM (top dose mostly 53.6 µM), for the others: top-dose activity, negative = inhibition, usual class: inhibitors; actives 3.5% (n = 310,000);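 further: Gal4-VP16 expression switched on by copper sulfate through the metallothionein promoter; potency means the concentration at half of the fitted maximal effect; on the % scale 0 is the no-effect control and ±100 the full control effect; nearly all actives have a fitted effect of over 50% in size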
RORg inh = ROR gamma (mouse) transcription inhibition; P51450; Potency, µM (titrated, usually from 53.6 µM), for inactives: at the highest dose activity change, negative = inhibition, hits mostly inhibitors; actives 5.4% (n = 310,000); Drosophila S2 Gal4-RORgamma UAS-luciferase reporter, 20 h; further: potency means the concentration at half of the fitted maximal effect; on the % scale 0 is the no-effect control and ±100 the full control effect; nearly all actives have a fitted effect of over 60% in size
Target sequence (P51450 whole entry, looked up, the tested form may be a part): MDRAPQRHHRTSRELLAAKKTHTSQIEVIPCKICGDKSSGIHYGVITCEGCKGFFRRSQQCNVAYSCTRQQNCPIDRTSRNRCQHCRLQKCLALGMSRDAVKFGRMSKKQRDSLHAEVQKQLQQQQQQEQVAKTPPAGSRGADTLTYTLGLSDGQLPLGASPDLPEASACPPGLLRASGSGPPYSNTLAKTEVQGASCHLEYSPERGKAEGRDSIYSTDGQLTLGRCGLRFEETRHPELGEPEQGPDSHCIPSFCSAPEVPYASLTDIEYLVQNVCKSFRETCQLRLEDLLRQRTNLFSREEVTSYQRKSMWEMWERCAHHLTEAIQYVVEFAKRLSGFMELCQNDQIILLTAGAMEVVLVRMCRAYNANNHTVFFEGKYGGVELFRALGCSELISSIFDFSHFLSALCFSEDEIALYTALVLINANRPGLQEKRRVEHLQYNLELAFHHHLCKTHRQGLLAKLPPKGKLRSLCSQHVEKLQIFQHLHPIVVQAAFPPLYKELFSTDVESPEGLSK
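ROR gamma transcriptional activity was tracked as Gal4-UAS luciferase output in stably transfected Drosophila Schneider cells, with compound added 1 hr before 700 uM copper sulfate induction and a 20 hr ambient-temperature incubation.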
* hit, by the source's call; i = inactive; ? = inconclusive; · = no result given; [ ] = another dose, or the depositor's remark. Unless noted, the call rests on the fitted dose curve; in most records, active means well fitted curve in the direction sought with a large enough effect; inconclusive means small, poorly fitted or top-dose-only effect, or another doubt; inactive means no such curve, though single readings can be large; an effect the other way counts as inactive or inconclusive.

SMILES | MCF10A rereplic | SW480 rerep | IL1B secr inh | VP16 counter | RORg inh
N#CC1(NC(=O)CN2C(=O)NC(Cc3c[nH]c4ccccc34)C2=O)CCCCC1 (stereo not given) | 4% | 18% | 7 | · | ·
Cc1ccc(C(=O)N/N=C/c2ccc(-c3ccc(Br)cc3[N+](=O)[O-])o2)o1 | 5.8µM* | -3% | -85* | ? | ?
Cc1ccc(NC(=S)N(CCCN2CCC(C)CC2)Cc2ccco2)cc1C | ? | -3% | -78* | -10% | ?
S=C(Nc1cccnc1)Nc1cccc2cnccc12 | 8% | 5% | 31 | -16% | -17%
CCCCn1nnnc1C(c1cc2ccccc2o1)N1CCN(c2ncccc2C#N)CC1 (stereo not given) | · | · | -3 | · | ·
O=C1CCC[C@@H]2C=C[C@H](c3ccc(Br)cc3)[C@H]3CCN1[C@@H]32 | · | · | -4 | · | ·
COc1ccc(CNc2ccnc(-c3ccccc3C(F)(F)F)n2)c(OC)c1 | · | · | · | -1% | 19%
CCCn1c(-c2ccc(F)cc2)nc2c(N3CCN(Cc4nc(OC)cc(OC)n4)CC3)nc(C)nc21 | · | · | · | 6% | -9%
CC(C)c1ccc(COc2ccc(C(=O)N3CCOCC3)cc2)cc1 | 15% | 3% | -6 | 3%[10 µM] | ?
Cn1nc([N+](=O)[O-])c(C(C#N)c2ccccn2)c(Cl)c1=O (stereo not given) | ? | ? | -102* | ? | 10µM*
COC(=O)c1c(NC(=O)C2=COCCO2)sc(C)c1C | 7% | 3% | -60* | · | ·
CCOc1ccccc1NC(=O)CN(c1ccc(OC)cc1)S(=O)(=O)c1c(C)noc1C | 6.5µM* | 5.8µM* | 41 | -6% | -11%
Cc1ccc2c(n1)sc1c(-c3ccccc3)c(C#N)c(N)nc12 | 5µM* | 7.3µM* | 7 | -12% | -6%
Cc1ccc(S(=O)(=O)N2CCOCC2)cc1NC(=O)CSc1nnnn1C1CC1 | · | · | 0 | · | ·
CCOCCCNC(=O)c1ccc2c(c1)ncn2-c1ccccc1OC | 4% | 4% | -13 | 12% | 25%
COc1ccc(-n2cc(-c3ccc(Br)cc3)[nH]c2=S)cc1 | 4% | 0% | 2 | -14% | 1.8µM*
CCNC(=O)[C@H]1O[C@H](n2cnc3c(N)nc(NCCc4ccc(CCC(=O)O)cc4)nc32)[C@@H](O)[C@@H]1O | · | · | · | 3% | 1%
O=C(CCN1C(=O)/C(=C/c2ccccc2Cl)SC1=S)N1CCOCC1 | 23µM* | ? | -112* | ? | 7.1µM*
CCOc1ccccc1NC(=O)CN(c1cc(C)cc(C)c1)S(=O)(=O)c1c(C)noc1C | 22% | 0% | 2 | -1% | 4%
O=Cc1ccc(O)c(O)c1 | 10% | 7% | -57* | -3% | -29%
O=C(O)c1ccc(NC(=S)NC2CCCCC2)cc1 | -3% | · | 0 | -10% | -7%
COc1c(O)c(O)cc2c1oc1c3cc(C)ccc3oc(=O)c21 | · | · | · | -20% | ?
CCOc1ccc(NS(=O)(=O)c2ccc(-c3cnc(C4CC4)o3)cc2)cc1 | 6.5µM* | 30% | 39 | 1% | 30%
CC(=O)NN1C(=O)c2ccccc2NC1c1ccc([N+](=O)[O-])o1 (stereo not given) | 15% | 23µM* | 0 | -8% | -38%
COc1cc(NC(=O)c2ccc(F)cc2)c(OC)cc1Cl | 9% | -12% | 7 | 3% | ?
SMILES | MCF10A rereplic | SW480 rerep | IL1B secr inh | VP16 counter | RORg inh
COc1cccc([C@@H]2Oc3ccc(OC)cc3C[C@H]2OC(=O)NS(=O)(=O)c2ccc(C)cc2)c1 | · | · | · | 3% | ?
Cc1ccc(/C([O-])=C(/C(=S)NCc2ccco2)[n+]2ccccc2)cc1 | · | · | · | 8% | -24%
COC(=O)C1=C(C)Nc2sc(C(N)=O)c(N)c2C1c1ccncc1 (stereo not given) | ? | 23µM* | 98 | 1% | -2%
Cn1c(CSCc2ccc(Cl)cc2Cl)n[nH]c1=S | -1% | 5% | 7 | 6.3µM* | 0.79µM*
COc1cc(OC)cc(C(=O)Nc2ccc(-n3cnnn3)c(C)c2)c1 | -31% | 0% | -68* | -5% | ?
Cc1ccc(NC(=O)CN(C)C(=O)Cc2ccc(Cl)c(Cl)c2)cc1 | 6% | 27% | -9 | 26% | ?
CC(=O)Nc1ccc2c(c1)OCCO2 | -5% | -4% | 8 | 2% | -2%
O=C(COc1ccccc1-c1ccccc1)N/N=C/c1ccncc1 | 21% | -1% | 0 | -6% | 0%
Cc1ccc(S(=O)(=O)N2CCCC2)cc1C(=O)N1CCC(C)CC1 | 2% | -31% | i | 5% | 14%
COc1cccc2c1Oc1cc([N+](=O)[O-])cc(N(C)C(C)=O)c1C=C2 | ? | 7% | 2 | 7% | -15%
COc1ccc([N+](=O)[O-])cc1/C=N/NC(=O)c1nonc1N | 16µM* | 18µM* | 28 | 4% | 23%
COc1cc(-c2cc3nc(NC4CCCCC4)ccn3n2)cc(OC)c1OC | · | · | 9 | · | ·
CCc1ccc(NC(=O)NCC2CCN(Cc3cccc(Cl)c3)CC2)cc1 | -10% | ? | -17 | 4% | -29%
O=[N+]([O-])c1cc(Cl)c(O)c2ncccc12 | ? | 10µM* | 124 | 1.3µM* | 0.71µM*
CC(=O)c1cccc(NC(=S)NC(=O)c2ccc(Br)cc2)c1 | 13% | ? | 6 | 10µM* | 5.6µM*
CC(C)C=O | · | · | · | 6% | 12%
COc1ccccc1C=NNC(=O)C(=O)NN=Cc1ccccc1OC | 4% | -6% | 7 | · | ·
CCN(CC)c1ccc(/C=N/NC(=O)c2ccccn2)cc1 | ? | ? | -16 | -8% | ?
Cc1nc(-c2ccccc2)sc1C(=O)NN | 18µM* | ? | 4 | 11µM* | 13µM*
C[C@H]1COC(=O)CC/C=C\C[C@H](CC(=O)N(CCO)Cc2ccccc2)C(=O)N1 | 3% | 7% | 19 | · | ·
COc1ccc(Nc2nc(-c3cccc(OC)c3O)nc3ccccc23)cc1 | 9% | -25% | -7 | 2% | 28%
COc1cc2c(cc1NC(=O)CN(C)Cc1cccc(OC)c1OC)oc1ccccc12 | 7.3µM* | ? | -14 | ? | ?
COc1ccc(NS(=O)(=O)c2cc(NC(=O)C3CC3)ccc2N2CCCCC2)cc1 | ? | ? | 3 | 3% | 18%
CCc1nc(C)c(C(=O)N2CCCC(C(=O)Nc3cccc(-c4cccc(C)c4)c3)C2)o1 (stereo not given) | 13% | ? | -82* | ? | ?
CCC(Oc1ccccc1OC)C(=O)Nc1ccc2c(c1)OCO2 (stereo not given) | 1% | -5% | -8 | -3% | -7%
CN(C)C(=O)Nc1ccc(Oc2ccc(Cl)cc2)cc1 | · | · | · | ? | 19%
COc1ccc(-n2c(-c3ccc(Cl)cc3)c[n+]3c2CCCCC3)cc1 | -6% | -29% | 0 | -11% | 31%
COc1ccc(CNC(=O)[C@H](C)NC(=O)[C@@H]2Cc3ccccc3CN2)cc1 | -1% | -5% | 6 | -5% | -5%
